Rows were chosen to be rich in hits. Some 21% of all compounds tested hit in one or more screens of this group.
D3 ag: qHTS of D3 Dopamine Receptor Agonist: qHTS. D(3) dopamine receptor (Homo sapiens), P35462. D3R DiscoveRx beta-arrestin cells, luminescence, 90 min. max activation, %. 410,000 compounds, 0.58% hits. AID 652048, 2013; in the data active = max activation above about 30%; note: 0% is about no effect
Target sequence (P35462 whole entry, looked up): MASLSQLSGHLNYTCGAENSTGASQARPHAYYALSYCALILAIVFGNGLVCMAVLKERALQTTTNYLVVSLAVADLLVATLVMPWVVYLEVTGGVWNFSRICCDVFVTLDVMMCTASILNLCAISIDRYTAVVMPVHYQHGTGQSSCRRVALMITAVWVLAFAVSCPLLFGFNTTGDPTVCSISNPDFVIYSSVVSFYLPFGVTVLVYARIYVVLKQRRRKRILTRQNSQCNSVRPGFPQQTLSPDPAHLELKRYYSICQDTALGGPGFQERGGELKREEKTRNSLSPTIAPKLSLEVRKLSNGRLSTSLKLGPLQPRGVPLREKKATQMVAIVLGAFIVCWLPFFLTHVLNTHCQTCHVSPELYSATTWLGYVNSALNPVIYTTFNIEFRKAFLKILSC
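Cells at 1500/well, incubated overnight, then treated with pinned compounds (dopamine as control) for 90 min at 37 degrees C. DiscoveRx reagent added for 30 - 60 minutes at room temperature; luminescence read.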
ClpP mod: qHTS Assay for Activators of ClpP; Potency, µM (top dose mostly 57.5 µM), without a hit: top-dose activity change, negative = active; purified B. subtilis ClpP, FRET peptide cleavage, 20 min; ATP-dependent Clp protease proteolytic subunit (Bacillus subtilis (strain 168)), P80244; 340,000 compounds, 1.9% hits; active = well fitted falling curve with a large enough effect; inconclusive = small, poorly fitted or top-dose-only effect; inactive = no such curve, though single readings can be large or run the other way; note: potency is the fitted concentration of half-maximal effect; the source files actives as falling curves though it sought activators and does not explain the sign; nearly all actives have a fitted effect of over 65% in size
Target sequence (P80244 whole entry, looked up): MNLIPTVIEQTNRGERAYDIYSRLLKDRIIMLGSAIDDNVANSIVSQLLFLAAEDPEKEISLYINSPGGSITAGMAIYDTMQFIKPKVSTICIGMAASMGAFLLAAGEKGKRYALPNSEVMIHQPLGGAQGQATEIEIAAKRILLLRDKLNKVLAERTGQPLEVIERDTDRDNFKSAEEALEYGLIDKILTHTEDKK
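FRET quenching reversal measured ClpP activation: 10 microg/mL B. subtilis ClpP at pH 8 with the FRET-FV decapeptide, read at 430 nm after 320 nm excitation. The 20-min minus 0-min signal was scaled between DMSO/no-enzyme wells and ADEP (5.8 microM final).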
TDP1 cell CPT: qHTS for Inhibitors of human tyrosyl-DNA phosphodiesterase 1 (TDP1): qHTS in cells in presence of CPT; chicken DT40 Tdp1-/-;hTDP1 cells + 20 nM CPT, ATP luminescence, 48 h; Potency, µM (titrated, usually from 46.2 µM), for inactives: top-dose activity change, negative = growth inhibition, actives largely listed as inhibitors; 420,000 compounds, 12% hits; note: potency is the fitted concentration of half-maximal effect; % is set by controls: 0 for no effect and ±100 for the full control effect; nearly all actives have a fitted effect of over 55% in size
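Chicken DT40 Tdp1-/- cells stably complemented with human TDP1 were seeded at 400 cells/well in medium containing 20 nM camptothecin, exposed to pin-transferred compounds, and grown at 37 °C for at least 48 hr. Viability was read as ATP luminescence.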
DRD3 antagonist: qHTS of D3 Dopamine Receptor Antagonist: qHTS; D(3) dopamine receptor (Homo sapiens), P35462; 360,000 compounds, 2.5% hits; AID 652054, 2013; D3R cells, DiscoveRx beta-arrestin luminescence, antagonist mode; hits give low values; max response, negative = inhibition, %; in the data active = max response below about -50%; inconclusive = no clear call, values can overlap the other calls; note: % is set by controls: 0 for no effect and ±100 for the full control effect
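Cells plated overnight at 1500 cells/well, then exposed to library compounds with dopamine controls for 90 minutes at 37 degrees C. DiscoveRx reagent added for 30–60 minutes at room temperature; luminescence read, quantitative HTS format.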
TDP1 cell noCPT: qHTS for Inhibitors of human tyrosyl-DNA phosphodiesterase 1 (TDP1): qHTS in cells in absence of CPT. DT40 Tdp1-/- hTDP1 cells, no CPT, ATP luminescence, 48 h. Potency, µM (series often up to 46.2 µM), without a hit: top-dose activity change, negative = growth inhibition, most hits filed as inhibitors. 420,000 compounds, 15% hits; note: potency is the fitted concentration of half-maximal effect; % is set by controls: 0 for no effect and ±100 for the full control effect; nearly all actives have a fitted effect of over 55% in size
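Stably hTDP1-transfected Tdp1-null chicken DT40 cells were treated with library compounds minus camptothecin and grown for at least 48 hr at 37 °C, after which cellular ATP was quantified by luminescence.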
IL1B secr inh: qHTS for Inhibitors of Inflammasome Signaling: IL-1-beta AlphaLISA Primary Screen. activity change, % at 57.5 µM. 360,000 compounds, 4.7% hits. THP-1 LPS/ATP IL-1B secretion, AlphaLISA, 16 h; hits give low values. AID 743279, 2014; in the data active = activity change below about -50%; inconclusive = mostly about -30% to -49%; note: % is set by controls: 0 for no effect and ±100 for the full control effect
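Secreted IL-1B measured by AlphaLISA bead assay after 16 h compound exposure of THP-1 cells; compounds (final up to 57.5 uM) added 1 h before LPS (250 ng/mL) and ATP (1.25 mM) stimulation; lower signal means less secretion.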
* marks the source's active call; other numbers are inactive results; ? = inconclusive; · = no result shown; ! = repeats disagree. Unless noted, calls come from the whole dose curve; as a rule, active = well fitted inhibition curve with a large enough effect; inconclusive = small, poorly fitted or top-dose-only effect; inactive = flat fitted curve, though single readings scatter.

SMILES	D3 ag	ClpP mod	TDP1 cell CPT	DRD3 antagonist	TDP1 cell noCPT	IL1B secr inh
O=C1c2cccnc2C(=O)N1Cc1ccco1	-1	1%	-4%	10	-2%	7
CCOC(=O)c1c(C)sc2c1N(C(=O)CN(CC)CC)c1cc(Cl)ccc1S2	-21	-9%	18µM*	7	?	-20
CCCC(=O)NC(=S)N1CCN(c2ccc([N+](=O)[O-])cc2)CC1	-8	-2%	-15%	-18	-22%	11
CC(=O)N(/N=C1\Sc2ccccc2C1=O)c1ccccc1C	7	1%	-16%	-4	-12%	-19
CCc1ccccc1NC(=O)Cn1cc(C(=O)c2ccc(Cl)cc2)c(=O)c2ccc(C)nc21	-10	-2%	1%	·	5%	·
CCN(CC)c1ccc(CNc2ccc3c(c2)ncn3C(C)(C)C)cc1	1	-21%	16µM*	10	?	-24
CC1(C)OCC(N)(CO)CO1	-6	-1%	0%	-12	-18%	11
O=C(CN1CCOCC1)N/N=C/c1ccco1	3	·	-4%	-1	-6%	-13
O=Nc1ccc(NO)c2ccccc12	-1	-5%	?	0	13µM*	-7
O/N=C/c1cc(Br)ccc1OCc1ccccc1F	2	2%	-5%	26	-19%	-63*
COCCC(=O)N1CCC(Oc2ccc(C(=O)NCc3cccc(C)n3)cc2)CC1	-5	-3%	4%	-24	-9%	0
Cc1ccc2nc(-c3ccc(NC(=O)c4ccccc4S(C)(=O)=O)cc3)sc2c1	-4	4%	?	·	8.2µM*	·
CCCN(CC(=O)Nc1cccc(Br)c1)CC(=O)Nc1ccc(F)c(F)c1F	1	-3%	?	-22	?	-92*
CCn1c(SCC(=O)N2CCC(C)CC2)nc2c([nH]c3ccccc32)c1=O	0	-6%	?	-3	?	22
CC(O)(c1ccccc1)c1nc(-c2ccccc2)cs1 (centres undefined)	-2	0%	21µM*	0	?	0
C=CCc1ccccc1OCC(O)CN1CCN(c2ccc(OC)cc2)CC1 (centres undefined)	-4	-2%	16µM*	-82*	?	-22
CCn1c(SCC(=O)NC2CCCCC2)nnc1-c1cccs1	-2	-2%	1%	9	-16%	0
CCCCN1CC(=O)N2[C@H]3c4ccc(OC)cc4OC[C@@H]3[C@H](c3ccccc3)[C@]2(C)C1=O	-30	-5%	?	?	23µM*	-5
CCCCNc1cc(N2CCN(C3CCCCC3)CC2)c2noc3c2c1C(=O)c1ccccc1-3	-4	0%	5.2µM*	·	5.2µM*	·
O=C(CSc1nc2ncc(Br)cc2[nH]1)c1cccc([N+](=O)[O-])c1	-5	1%	-5%	11	-16%	14
O=C(O)CCCCCN1C(=O)/C(=C\c2ccc(-c3ccc(Cl)cc3)o2)SC1=S	4	·	?	-10	?	6
CCOc1ccccc1N1CC(c2nc3ccccc3n2CCCCOc2cc(C)ccc2C)CC1=O (centres undefined)	1	1%	26µM*	·	?	·
CCOc1ccc(C2C(=O)N(C3CCCCCC3)CC(=O)N2Cc2ccc(F)cc2)cc1OC (centres undefined)	-15	-2%	?	·	?	·
O=[N+]([O-])c1cccc(NC(=S)N2CCCC2)c1	6	0%	-17%	12	20%	18
CCN(CC)C(=O)CSc1nc2cc(OC)c(OC)cc2c(=O)n1Cc1ccc(Cl)cc1	1	-5%	?	?	18µM*	-53*
SMILES	D3 ag	ClpP mod	TDP1 cell CPT	DRD3 antagonist	TDP1 cell noCPT	IL1B secr inh
COc1cc(OC)cc(C(=O)Nc2cccc(NC(=O)c3cccs3)c2)c1	1	-2%	?	-12	?	-20
CC(OC(=O)C1=COCCO1)C(=O)Nc1cc(S(=O)(=O)N2CCCCC2)ccc1Cl (centres undefined)	-6	·	?	-11	?	-14
CC[C@@H](C)[C@H](NC(=O)OC(C)(C)C)c1nnc(S(=O)(=O)Cc2cc(C)ccc2C)o1	-8	0%	1.3µM*	-79*	2.3µM*	0
CCCCN(CCCC)C1=C(C(=O)c2ccccc2)N(CC)S(=O)(=O)c2ccccc21	-6	1%	13µM*	·	26µM*	·
CCC(=O)Nc1ccc(NC(=S)Nc2ccccc2)cc1	2	-1%	19%	6	9%	-5
O=C(C(c1ccccc1)N1CCOCC1)N1CCOCC1 (centres undefined)	2	2%	-17%	-26	?	27
CC(C)C1Cc2[nH][nH]c(=O)c2C(C2CC2)O1 (centres undefined)	0	1%	-13%	-5	-18%	11
Cc1ccc(C)c(-c2nnc(NC(=O)CCS(=O)(=O)c3ccccc3)o2)c1	2	-6%	?	15	?	6
NCCNCCNCCN	36*!	-3%	-27%	24	-1%	-15
Cc1nc2ccccc2c2nc3ccccc3n12	16	?	?	31	21µM*	-6
Cc1cc(-n2c(SCC(=O)Nc3ccc(F)c(F)c3)nc3n[nH]c(C)c3c2=N)ccc1Cl	16	3%	2.6µM*	?	1.5µM*	-6
O=C1c2ccc3c4c(ccc(c24)C(=O)N1NC(=O)C(F)(F)F)CC3	2	35µM*	?	1	-14%	?
Cn1nnnc1NCc1cccc(Cl)c1Cl	-3	·	-17%	40	9%	-10
Cc1ccc(Cl)cc1Nc1nn2c(=O)c3ccc(C(=O)Nc4ccc(F)cc4)cc3nc2s1	0	1%	3.7µM*	·	2.3µM*	·
